Here are results for 45 molecules from PubChem BioAssay AID1259417 (TB Discovery Research, Infectious Disease Research Institute, 2018).

A short description of the test: M. tuberculosis growth inhibition, HTS (AID 1259417).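 Note: bacteria grown with compound for 5 days at 37 °C.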 To be noted: stronger effect = higher value, concentration not given here.
The mark [1] stands for this setting: M. tuberculosis DsRed fluorescence growth inhibition.
Where [2] appears, read: M. tuberculosis growth inhibition.

The campaign covered roughly 1,100 compounds. About 760 (69%) were called active. The rule behind the calls is not given here. The set was probably picked from earlier hits. The list shows a part of the results.

For orientation: inhibition means the change of the read-out against control, counted positive when it falls. For the molecule `NC(CC(=O)c1ccc(Cl)cc1Cl)C(Cl)(Cl)Cl` (stereo not given), the inhibition reads like this: under setting [1], 99.7% (active); under setting [2], 99.4%.

As for `Cc1cc(OCCn2ccnc2)ccc1Cl`, the inhibition is 89.5% (active) under setting [1] and 90.8% under setting [2].

On to `CC(=O)OCCNc1cc(SCc2ccco2)c2nonc2c1[N+](=O)[O-]`, for which the inhibition is 14.7% (inactive) under setting [1] and 11.3% under setting [2].

Regarding `Cc1ccc(-c2nnc(N3CCN(C(=O)c4ccco4)CC3)c3ccccc23)cc1`, the inhibition is, setting by setting: under setting [1], 3.3% (inactive); under setting [2], -1.04%.

With `COc1ccc(CCNC(=O)c2ccc(C#CC(C)(C)O)s2)cc1`, the inhibition was 92.7% (active) under setting [1] and 80.8% under setting [2].

Turning to `O=C1N(Cc2ccccc2Cl)c2ccc(Br)cc2C1(O)c1c[nH]c2ccccc12` (stereo not given), the inhibition runs as follows: under setting [1], 10.6% (inactive); under setting [2], -0.98%.

`O=C(c1ccco1)N(CCCn1ccnc1)c1nc2c(F)cc(F)cc2s1`: the inhibition runs as follows: under setting [1], 97.5% (active); under setting [2], 98.1%.

Turning to `N#Cc1ccc(NC(=O)CSc2ccc(Br)cc2)cc1`, the inhibition runs as follows: under setting [1], 8.52% (active); under setting [2], 46.8%.

As for `Cc1ccc(C)c(-c2nnc(NC(=O)C3COc4ccccc4O3)o2)c1` (stereo not given), the inhibition was 66.1% (active) under setting [1] and 90% under setting [2].

Take `COc1ccc(CNC(=O)c2c(N)nc3sc4c(c3c2C(F)(F)F)CCC4)cc1`: the inhibition is, setting by setting: under setting [1], 4.42% (inactive); under setting [2], -3.32%.

With `O=C(NCc1nnc2c3ccccc3c(-c3ccccc3)nn12)c1ccc(Cl)cc1`, the inhibition is 15.3% (inactive) under setting [1] and -15.9% under setting [2].

As to `CCOC(=O)COc1ccc(C(=O)Nc2ccc(F)cc2)cc1`, the inhibition under setting [1] is 20.5% (active) and the inhibition under setting [2] amounted to 42.4%.

Take `CCC(C)NCCOc1ccc(C(C)(C)c2ccccc2)cc1` (stereo not given): the inhibition under setting [1] is 98% (active) and the inhibition under setting [2] came out at 94.4%.

As to `COC(=O)COc1ccc(NC(=O)c2ccccc2I)cc1`, the inhibition reads like this: under setting [1], 61.7% (active); under setting [2], 81.3%.

For the molecule `CC(=O)Oc1cccc2ccc(C=Cc3ccc(F)cc3)nc12`, the inhibition by setting is: under setting [1], 86.6% (active); under setting [2], 89.9%.

For the molecule `COC(=O)COc1ccc2c(=O)c(-c3ccccc3Cl)coc2c1`, the inhibition under setting [1] is 74% (active) and the inhibition under setting [2] was 94.8%.

As for `COC(=O)C(CC(C)C)NC(=O)/C=C/c1ccc(Cl)cc1` (stereo not given), the inhibition under setting [1] was 53.1% (active) and the inhibition under setting [2] stood at 45.8%.

As for `O=C(COc1ccc2c(-c3ccccc3)cc(=O)oc2c1)OC1CCCCC1`, the inhibition under setting [1] was 11.7% (active) and the inhibition under setting [2] stood at 53.3%.

For the molecule `CC(C)(C)c1ccc(C(=O)Nc2nc3ccccc3[nH]2)cc1`, the inhibition is, setting by setting: under setting [1], 65.8% (active); under setting [2], 86.5%.

Take `CSc1ncnc2c1ncn2CC(=O)Nc1ccc(C)c(C)c1`: the inhibition was 32.5% (active) under setting [1] and 19.8% under setting [2].

For `CCCOC(=O)CSc1nnc(-c2cc(OC)c(OC)c(OC)c2)o1`, the inhibition by setting is: under setting [1], 71.2% (active); under setting [2], 87.3%.

Consider `N=c1c2c(-c3ccccc3)c(-c3ccccc3)n(Cc3ccco3)c2ncn1Cc1ccco1`, for which the inhibition under setting [1] is 71% (active) and the inhibition under setting [2] stood at 61.5%.

On to `COc1ccc(C(=O)N2N=C(c3ccccc3)CC2(O)C(F)(F)F)cc1` (stereo not given), for which the inhibition is, setting by setting: under setting [1], 1.52% (inactive); under setting [2], -2.76%.

In the case of `O=C(Nc1nnc(-c2ccc3c(c2)CCCC3)o1)c1ccc(Cl)s1`, the inhibition is, setting by setting: under setting [1], 95.5% (active); under setting [2], 90.6%.

For the molecule `CCN(CC)c1ccc(NC(=O)c2cnccn2)cc1`, the inhibition is, setting by setting: under setting [1], 92.1% (active); under setting [2], 96.5%.

Consider `CCN(CC)c1ccc(NC(=S)NCCc2ccc(OC)c(OC)c2)cc1`, for which the inhibition reads like this: under setting [1], 91.5% (active); under setting [2], 100%.

With `Cc1cc(C)c2nc(NNC(=O)c3cc4ccccc4oc3=O)sc2c1`, the inhibition was 46.2% (active) under setting [1] and 86.5% under setting [2].

Turning to `COC(=O)CSc1nnc(-c2ccc(OC)cc2OC)o1`, the inhibition by setting is: under setting [1], 85.8% (active); under setting [2], 94.2%.

Consider `COc1cc(OC)cc(C(=O)NC(=S)N2CCCCCC2)c1`, for which the inhibition runs as follows: under setting [1], 3.24% (inactive); under setting [2], -3.75%.

As for `CCc1ccc(-c2ccc(SCC(N)=O)nn2)cc1`, the inhibition is, setting by setting: under setting [1], 20% (active); under setting [2], 41%.

On to `Cc1ccc(Sc2ccc(C=O)o2)cc1`, for which the inhibition is, setting by setting: under setting [1], -0.277% (inactive); under setting [2], 24.1%.

For the molecule `CCOC(=O)CSc1ncnc2c1cnn2-c1ccccc1`, the inhibition under setting [1] is 13.4% (active) and the inhibition under setting [2] was 70.7%.

For the molecule `COc1ccc(-c2c(C)[nH]n3c(=O)c(Cc4ccccc4)c(C)nc23)cc1`, the inhibition under setting [1] is 96.2% (active) and the inhibition under setting [2] is 81.3%.

`O=C(Nc1nnc(-c2ccc(Br)cc2)o1)c1ccccc1F`: the inhibition was 80.9% (active) under setting [1] and 94.2% under setting [2].

Take `Cc1nc2ccccc2n1CC(O)COc1ccc(C2C=CCC2)cc1` (stereo not given): the inhibition under setting [1] was 101% (active) and the inhibition under setting [2] is 101%.

For the molecule `O=C(CC(SCc1ccco1)c1cccc([N+](=O)[O-])c1)c1ccco1` (stereo not given), the inhibition by setting is: under setting [1], 96.9% (active); under setting [2], 97.7%.

For the molecule `Cc1ccc(C(=O)Nc2ccc([N+](=O)[O-])cc2C)cc1I`, the inhibition is 97.4% (active) under setting [1] and 83.2% under setting [2].

Take `O=C(Oc1cccc2cccnc12)C(Cc1ccccc1)N1C(=O)C2C3CCC(C3)C2C1=O` (stereo not given): the inhibition was 99.8% (active) under setting [1] and 101% under setting [2].

As for `O=C(Oc1cccc2cccnc12)c1cc2ccccc2oc1=O`, the inhibition under setting [1] is 99.2% (active) and the inhibition under setting [2] came to 100%.

Take `CCn1c(CNc2ccc(F)cc2)nnc1SCC(=O)OC1CCCCC1`: the inhibition reads like this: under setting [1], 0.628% (inactive); under setting [2], -6.89%.

Turning to `CCCCn1c(=O)c(C(=O)Nc2nnc(C(C)C)s2)c(O)c2ccccc21`, the inhibition is 76.9% (active) under setting [1] and 72.9% under setting [2].

Consider `COc1ccccc1OC(=O)c1sc2ccccc2c1Cl`, for which the inhibition runs as follows: under setting [1], 17.3% (active); under setting [2], 53%.

Turning to `CCCn1nnc(NC(=O)COc2ccc(C3CCCCC3)cc2)n1`, the inhibition runs as follows: under setting [1], 26.3% (active); under setting [2], 72.9%.

Regarding `Cc1ccc(-c2nsc(SCC(=O)Nc3ccc4c(c3)OCO4)n2)cc1`, the inhibition is 9.75% (inactive) under setting [1] and 1.51% under setting [2].

As to `Cc1cc(C)c2[nH]c3ccccc3c2n1`, the inhibition under setting [1] is 100% (active) and the inhibition under setting [2] was determined as 101%.
